Source: PubChem
NS1 function inh – inhibitors of influenza NS1 protein function; Potency, µM (doses to about 46.1 µM); actives 0.4% (n = 270,000); calls by dose curve; note: actives are rising curves; nearly all actives have a fitted effect of over 50% in size
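A cell-based growth assay was used: compounds that relieve NS1-induced slow growth of budding yeast raise OD600. Assay medium was yeast nitrogen base with ammonium sulphate and -URA supplement, pH 6.0, with 2% galactose.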
Cruzain inh Det – cruzain (T. cruzi) inhibition with detergent | AID 1478 | P25779 | actives 0.43% (n = 200,000) | purified cruzain, Z-FR-AMC fluorescence, 0.01% Triton | Potency, µM, usual class: inhibitors; note: nearly all actives have a fitted effect of over 40% in size
Target sequence (P25779 123-467 limits assumed): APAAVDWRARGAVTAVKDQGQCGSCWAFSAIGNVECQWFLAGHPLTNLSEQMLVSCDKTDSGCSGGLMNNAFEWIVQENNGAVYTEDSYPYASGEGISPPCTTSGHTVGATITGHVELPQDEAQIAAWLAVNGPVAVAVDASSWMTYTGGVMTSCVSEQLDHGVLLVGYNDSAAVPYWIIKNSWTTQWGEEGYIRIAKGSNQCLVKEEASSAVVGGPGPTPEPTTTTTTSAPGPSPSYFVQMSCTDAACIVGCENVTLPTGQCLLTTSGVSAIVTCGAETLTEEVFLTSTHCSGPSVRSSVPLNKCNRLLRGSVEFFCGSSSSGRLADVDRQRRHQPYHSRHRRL
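Enzyme 1.5 nM, Z-FR-AMC 2 uM, NaOAc 100 mM pH 5.5, DTT 5 mM, Triton X-100 0.01%; 15 min RT compound preincubation; kinetic ex360/em450, 60 s delta.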
Cruzain inh noDet – cruzain (T. cruzi) inhibition without detergent; P25779; purified cruzain, Z-FR-AMC fluorescence, no detergent; Potency, µM, most hits filed as inhibitors; actives 2.3% (n = 200,000); note: nearly all actives have a fitted effect of over 40% in size
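Detergent-free condition (0.00005% Triton X-100) in acetate buffer pH 5.5 with DTT. 1.5 nM enzyme and compound were pre-mixed 15 min, then 2 uM Z-FR-AMC substrate added; reaction progress from fluorescence change between first and third reads (60 s).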
NS1 inh valid – influenza NS1 function inhibition validation. shares compounds with NS1 function inh. activity change, negative = inhibition, % at 32.9 µM. influenza NS1 function cell assay, 15-point titration. 1,400 tested, under 10 active. AID 492980; calls by dose curve
Flu PR8 replic – reduces influenza A/PR/8/34 replication in MDCK cells; shares compounds with NS1 function inh; MDCK infected influenza A/PR/8/34, virus titer TCID50; stronger effect = lower value; virus titer (log TCID50), log10 TCID50 at 5 µM; actives 30% (n = 95); AID 504647; call rule not given here
Numbers stand for hits; - = inactive; ? = inconclusive; . = no result given. This is one part of a sample in which hits are shown more often than they occur. Unless noted, calls come from the whole dose curve; as a rule, active = well fitted curve in the direction sought with a large enough effect; inconclusive = small, poorly fitted or top-dose-only effect, or another doubt; inactive = no such curve, though single readings can be large; an effect the other way counts as inactive or inconclusive.

SMILES	NS1 function inh	Cruzain inh Det	Cruzain inh noDet	NS1 inh valid	others
CC(C)Oc1ccc2c(=O)c3cc(C(=O)O)ccc3oc2c1	.	-	-	.
Cc1c(Cl)cccc1-n1ncc(C(=O)Nc2ccc3c(c2)OCCO3)c1C1CCN(C(=O)OC(C)(C)C)CC1	.	-	-	.
COc1ccc(C(=O)Cn2nnc(-c3ccccc3NC(=O)c3ccco3)n2)cc1	10µM	-	?	-
O=c1c2nncn2ccn1-c1ccc(F)c(F)c1	.	-	-	.
CC1CCN(C(=O)CSc2nc3ccccc3c(=O)n2Cc2ccc3c(c2)OCO3)CC1	?	-	-	?
O=[N+]([O-])c1ccc(C(c2sc3nc(-c4ccco4)nn3c2O)N2CCN(c3cccc(Cl)c3)CC2)cc1 (configuration not stated)	.	-	?	.
CCOC(=O)N1CCN(C(=O)CCC(=O)N2CCOc3ccc(C)cc32)CC1	5.62µM	-	-	-
BrC(Br)Br	.	-	-	.
COc1ccc(NC(=O)CSc2nnc(-c3cccs3)n2-c2ccccc2)cc1	2.82µM	-	-	-
O=C(CSc1nnc(-c2cccs2)o1)c1cccs1	-	-	-	.
Cc1cc(C(=O)Nc2nc(C)c(C(=O)N(C)C)s2)ccc1[N+](=O)[O-]	-	-	-	.
COc1ccc(/C=C2\SC(N3CCc4ccccc4C3)=NC2=O)cc1	-	-	-	.
COc1ccccc1CNC(=O)c1cccc(NC(=O)N2CCSc3ncccc32)c1	.	-	-	.
COc1cc(/C=N/NC(=O)c2cc3ccccc3cc2O)ccc1OCCN1CCCCC1	11µM	-	-	-
COc1ccc(-c2nn(-c3ccccc3)cc2C2NC(=O)NC(C)=C2C(=O)OC(C)C)cc1Cl (configuration not stated)	.	-	-	.
CN(C)C(=O)Nc1cccc(C(F)(F)F)c1	.	-	-	.
O=C(CCc1ccccc1)NCc1ccccn1	-	-	-	.
CSc1cccc(NC(=O)C2CCN(S(C)(=O)=O)CC2)c1	-	-	-	.
CCCc1ccc2oc(C(=O)N(Cc3nccn3C)C(C)C)c(C)c2c1	?	.	.	?
CCOC(=O)c1c(C)[nH]c(C(=O)C(C)OC(=O)c2cccc(OCc3c(C)noc3C)c2)c1C (configuration not stated)	13µM	-	-	-
Cc1cc(O)cc(O)c1C(=O)OC1(C)C(=O)C=C2C=C(/C=C/CO)OC=C2C1=O (configuration not stated)	.	-	-	.
Cc1cc2ccccc2n1CCNC(=O)c1ccc(S(=O)(=O)N2CCCCC2)cc1	11.2µM	-	?	-
CN(C)c1ccc(C(CNC(=O)c2ccccc2)c2c[nH]c3ccccc23)cc1 (configuration not stated)	13µM	-	?	?
C=CC(=O)OCC	.	-	-	.
O=C(NCc1ccc2[nH]c3c(c2c1)CCCC3)c1ccc(S(=O)(=O)N2CCCC2)cc1	12.6µM	-	?	-	Flu PR8 replic=7
SMILES	NS1 function inh	Cruzain inh Det	Cruzain inh noDet	NS1 inh valid	others
COc1cc(C2C3C(=O)N(Cc4ccccc4)C(=O)C3ON2c2ccccc2)cc(OC)c1OC (configuration not stated)	11µM	-	?	?
COc1ccc2oc(=O)cc(CN3CCN(C(=O)c4ccccc4Br)CC3)c2c1	.	-	-	.
O=c1c2ccccc2nc(Cc2ccccc2)n1-c1ccccc1	-	.	.	.
CCN(c1ccccc1)S(=O)(=O)c1ccc2[nH]cc(C(=O)NCc3ccc(C)cc3)c(=O)c2c1	.	-	-	.
CC(C)(C)N1C(=O)c2ccc(C(=O)Nc3ccc(-c4nc5ccccc5[nH]4)cc3)cc2C1=O	?	-	-	-
Cc1cccc(CNC(=O)c2ccc3c(c2)c(C)c(C)n3Cc2ccccc2)c1	.	-	?	.
CC(C)(C)OC(=O)CNC(=O)c1[nH]cnc1C(=O)NC(c1ccccc1)c1ccccc1	14.1µM	.	.	-
COc1c(C)cccc1C(=O)NC(=S)Nc1ccccc1N1CCCC1	-	.	.	.
CN(C)S(=O)(=O)c1ccc(N2CCCC2)c(C(=O)Nc2nc3c(ccc4ccccc43)s2)c1	14µM	-	7.9µM	-
Nc1cc(C(=O)N/N=C/c2cccc([N+](=O)[O-])c2)n[nH]c1=O	-	.	.	.
CCOc1ccc(C2SCC(=O)N2c2c(C)n(C)n(-c3ccccc3)c2=O)cc1 (configuration not stated)	-	-	-	.
Cc1cc2cc(CNC(=O)c3cccc([N+](=O)[O-])c3)ccc2n1C	-	-	?	.
CCOc1ccc(NC(=O)c2c(Nc3ccc(OC)cc3OC)sc(C(=O)c3ccc(Cl)cc3)c2N)cc1	.	-	?	.
O=C(N/N=C1\CC2CC=CC12)c1ccc(COc2ccccc2)cc1 (configuration not stated)	5.6µM	-	-	-
Cc1cc(OCC(=O)NC(Cc2ccc(Cl)cc2)C(=O)O)c2c(C)c(C)c(=O)oc2c1 (configuration not stated)	7.94µM	.	.	?	Flu PR8 replic=-
Cc1cc(NS(=O)(=O)c2ccc(NC(=O)COc3ccccc3Br)cc2)no1	.	-	-	.
COc1ccc2c(c1)C(=O)[C@H](OC(=O)NS(=O)(=O)c1ccc(C)cc1)[C@@H](c1ccc(OC)c(Br)c1)O2	.	-	-	.
Cc1nnc(SCC(=O)Nc2nc3c(s2)CC(C)CC3)s1 (configuration not stated)	?	-	?	-
Cn1cc([N+](=O)[O-])c(C(=O)n2cccn2)n1	?	.	.	-
O=C(Nc1nc(-c2ccccc2)c(-c2ccccc2)s1)c1ccc(S(=O)(=O)N2CCCC2)cc1	-	-	?	.
COc1ccc(-c2csc(-n3cccn3)n2)cc1	-	.	.	.
COc1cccc(OC)c1C(=O)Nc1ccc2c(c1)Cc1ccccc1-2	-	.	.	.
O=C(CN1C(=O)NC2(CCc3ccccc3C2)C1=O)Nc1ccc(Cl)cc1F (configuration not stated)	-	-	-	.
COc1ccc(S(=O)(=O)N(CC(=O)Nc2ccc(OC)cc2OC)c2ccc(Cl)cc2)cc1	.	-	-	.
CC(NC(=O)c1ccccc1NC(=O)c1ccncc1)c1ccccc1 (configuration not stated)	-	.	.	.
SMILES	NS1 function inh	Cruzain inh Det	Cruzain inh noDet	NS1 inh valid	others
Oc1ccccc1C(Sc1nc2ccccc2s1)Sc1nc2ccccc2s1	-	-	-	.
CSc1ccc(CCNC(=O)C2CCN(c3nc4ccccc4nc3C(F)(F)F)CC2)cc1	.	-	-	.
CN(C)C=NC(=O)c1cc2c(n(-c3ccccc3)c1=O)CC(C)(C)CC2=O	.	-	-	.
Cc1cc(OCC(=O)NC(Cc2ccc(Cl)cc2)C(=O)O)c2c(C)cc(=O)oc2c1 (configuration not stated)	-	.	.	.
Cc1cc(C)cc(NC(=O)COc2cccc3c(=O)n(C)ccc23)c1	.	-	-	.
O=C(O)c1cccc(NC(=O)c2cccc(S(=O)(=O)N3CCCCC3)c2)c1	?	-	-	.
O=S(=O)(/N=C(/Nc1cccc2ccccc12)c1ccccc1)c1cccs1	14.1µM	-	-	-
C=C(Nc1ccc(OC)cc1)C(=O)OC	.	-	-	.
O=C(c1ccco1)N1CCC2(CCN(Cc3ccncc3)CC2)CC1	.	-	-	.
